Laboratory results reported in PubChem BioAssay (NCATS).
Inconclusive results are not listed. Values without a mark were called inactive. Calls of active or inactive are those of the source. The call rests on the fitted dose curve; in most records, active means well fitted cell-killing curve with a large enough effect; inconclusive means small, poorly fitted or top-dose-only effect; inactive means flat fitted curve, though single readings scatter.

Test: qHTS of pediatric cancer cell lines to identify multiple opportunities for drug repurposing: Primary screen for Rh18 cells (AID 1347102); further: nearly all actives have a fitted effect of over 65% in size
Settings: Rh18 rhabdomyosarcoma viability, CellTiter-Glo luminescence, 48 h; series mostly up to 46 µM; activity change, negative = cytotoxic: at the top concentration
Excerpt: Drug repurposing or repositioning has been offered as a strategy for drug development in oncology programs. This approach has special potential for childhood cancers and other rare or orphan diseases, where the expected return on new drug development has been a disincentive to pharmaceuticals.
In this project we exploit the poly-pharmacology of drugs to discover new indications via phenotypic screening of a panel of 19 well-characterized cell lines derived from solid tumors seen in children and adolescents. The goal is to identify approved drugs with previously unrecognized anticancer properties that has the potential to reveal new mechanisms and biological processes involved in carcinogenesis or drug resistance. We employed a titration-based paradigm (quantitative high-throughput screening or qHTS), where all compounds were tested at multiple concentrations for their effect on cell viability. Concentration-response curves (CRCs) were derived directly from the primary screen, and both potency and efficacy values were used to identify compounds with robust bioactivity profiles. We screened the NIH Chemical Genomics Center (NCGC) Pharmaceutical Collection (NPC) and Mechanism Interrogation Plate (MIPE) small molecule collections of approved and investigational compounds against these cell lines; and measured metabolically active cells after 48 hours of compound treatment as a proxy for cell viability.
Assay Submitter: Nathalia J. Martinez, National Center for Advancing Translational Sciences, National Institutes of Health, Rockville, MD, USA; email: natalia.martinez@nih.gov
[1] Shen, M et al. Quantitative high-throughput phenotypic screening of pediatric cancer cell lines identifies multiple opportunities for drug repurposing. Oncotarget 2017 Dec 19;9(4):4758-4772. PMID 29435139.
The cells were obtained from University of North Carolina (UNC), Pediatric Preclinical Testing Program (PPT), and Coriell Institute (CI).
qHTS cell viability assay:
Cells were assayed in growth media at a density of 500-1,000 cells/well. Five microliters of cells were dispensed into 1,536-well, white, solid-bottom, TC-treated plates (Greiner Bio One) using a multidrop dispenser and incubated at 37 degrees C, 5% CO2, under a humidified atmosphere for 5 hours. Twenty-three nanoliters of compounds and controls (neutral control DMSO or positive control bortezomib at final concentration of 2.3 µM) were subsequently transferred by Kalypsys pintool. For primary screens, the MIPE collection was tested at 11-point dilutions (final concentrations range from 0.78 nM to 46 µM) and the NPC collection at 8-point dilutions (final concentrations range from 0.59 nM to 46 µM). Compounds tested in follow-up screens were assayed at 11-point dilutions. Cells were incubated for 48 hours, followed by addition of 3 µL of CellTiter-Glo (Promega). After a 15 min incubation at room temperature, samples were analyzed for luminescence intensity using a ViewLux High-throughput CCD imager equipped with clear filters.
On the % scale 0 is the no-effect control and ±100 the full control effect; potency means the concentration at half of the fitted maximal effect.

Compound | Potency | activity change, negative = cytotoxic
NCC1(CC(=O)O)CCCCC1 | inactive | 
CCN(CC)C(=O)N[C@@H]1C=C2c3cccc4[nH]cc(c34)C[C@@H]2N(C)C1 |  | 5.75%
O=[N+]([O-])c1cc([As](=O)(O)O)ccc1O |  | 17.7%
N[C@@H](Cc1ccc(N(CCCl)CCCl)cc1)C(=O)O | 21.1 µM (active) | 
CN(C)[C@@H]1C(=O)C(C(N)=O)=C(O)[C@@]2(O)C(=O)C3=C(O)c4c(O)cccc4[C@@](C)(O)[C@H]3C[C@@H]12 | inactive | 
N[C@@H](Cc1ccc(Oc2cc(I)c(O)c(I)c2)c(I)c1)C(=O)O |  | -0.107%
O=C(O)c1ccc2[nH]cc(CCCCN3CC=C(c4ccccc4)CC3)c2c1 |  | 18.7%
COC1(CS(=O)c2ccccc2)CCN(CCc2c[nH]c3ccc(F)cc23)CC1 (stereo not given) |  | 0.785%
FC(F)(F)c1cccc(C2=CCN(CCc3ccc4ccccc4c3)CC2)c1 |  | 4.13%
CC(C)=CCOc1c2occc2cc2ccc(=O)oc12 |  | 0.705%
O=C(O)C(=O)c1cn(Cc2ccccc2)c2ccc(-c3ccc(OC(F)(F)F)cc3)cc12 |  | -1.3%
CC1NCCOC1c1ccccc1 (stereo not given) |  | 9%
CNCC(O)c1ccc(O)cc1 (stereo not given) | inactive | 
CC(C)=CC1C(C(=O)OCc2cccc(Oc3ccccc3)c2)C1(C)C (stereo not given) |  | 4.35%
CC(C)(N)Cc1ccc(Cl)cc1 |  | -0.805%
NCC(CC(=O)O)c1ccc(Cl)cc1 (stereo not given) |  | -2.74% [at 0.597 µM]
C[C@@H]1[C@@H](C(=O)C[C@H]2O[C@@H]3O[C@]4(C)CC[C@@H]5[C@H](C)CC[C@@H]([C@H]2C)[C@@]35OO4)O[C@@H]2O[C@]3(C)CC[C@H]4[C@H](C)CC[C@@H]1[C@@]24OO3 |  | -28.7%
CC(C)CC(N(C)C)C1(c2ccc(Cl)cc2)CCC1 (stereo not given) | inactive | 
Cc1cc(SCc2sc(-c3ccc(C(F)(F)F)c(F)c3)nc2C)ccc1OCC(=O)O |  | 7.74%
Oc1ccc(Cl)cc1Cc1ccccc1 |  | -27.2%

Compound | Potency | activity change, negative = cytotoxic
CC(=O)Nc1cc([As](=O)(O)O)ccc1O |  | 13.9%
NP(N)(=O)NC(=O)c1ccc(F)cc1 |  | 10.1%
CCCN1CCC[C@@H]2Cc3[nH]ncc3C[C@H]21 |  | 2.82%
OCCOc1ccccc1 |  | 17.2%
NN=C(N)N |  | 9.95%
O=c1oc2ccccc2c(O)c1C(CC(O)c1ccc(-c2ccc(Br)cc2)cc1)c1ccccc1 (stereo not given) |  | 6.71%
NCCc1cc(O)c(O)cc1O |  | -19.8%
c1ccc2c(c1)Nc1ccccc1S2 | inactive | 
Cc1sc2c(c1C)C(c1ccc(Cl)cc1)=N[C@@H](CC(=O)OC(C)(C)C)c1nnc(C)n1-2 | 0.935 µM (active) | 
CN1CCN(C(=O)O[C@H]2c3nccnc3C(=O)N2c2ccc(Cl)cn2)CC1 | inactive | 
CCCC1CCCCN1 (stereo not given) |  | 3.52%
Cc1ccc(-c2nc3ccc(C)cn3c2CC(=O)N(C)C)cc1 |  | 6.75%
Cc1ncc(CNC(=O)N(CCCl)N=O)c(N)n1 |  | 12.4%
Cn1cc(C2=C(c3cn(C4CCN(Cc5ccccn5)CC4)c4ccccc34)C(=O)NC2=O)c2ccccc21 | inactive | 
COc1ccc(C(=O)c2c(C)n(CCN3CCOCC3)c3ccccc23)cc1 | inactive | 
CC(O)(CS(=O)(=O)c1ccc(F)cc1)C(=O)Nc1ccc(C#N)c(C(F)(F)F)c1 (stereo not given) |  | 16.5%
COc1ccccc1N1CCNCC1 |  | 9.59%
CC[C@@H](CO)NC(=O)[C@@H]1C=C2c3cccc4c3c(cn4C)C[C@H]2N(C)C1 |  | 17.1%
COc1ccc2c(c1OC)CN1CCc3cc4c(cc3C1C2)OCO4 (stereo not given) |  | 10.4%
C#CCN(C)[C@H](C)Cc1ccccc1 | inactive | 
